# The panel holds about 83,000 compounds, 20% with a hit somewhere; the sample as a whole holds those more often.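 The test compound was applied at a single concentration to cells in 96-well plates for 48 hours, and percent growth was recorded.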 Unmarked numbers belong to inactive results. The source made the active and inactive calls. The calls were made as follows: active = growth percent below 10; inactive = the rest.
# What was measured:
# Experiment in all cases: NCI-60 one-dose screen, 48 h (100 = growth as untreated, 0 = no growth, -100 = all killed)
# Conditions in all cases: 10 µM unless noted
# SK-MEL-2 melanoma = system: SK-MEL-2 melanoma
# EKVX NSCLC = system: EKVX NSCLC
# SN12C renal = system: SN12C renal
# UO-31 renal = system: UO-31 renal
# TK-10 renal = system: TK-10 renal
# ACHN renal = system: ACHN renal
# CAKI-1 renal = system: CAKI-1 renal
# A498 renal = system: A498 renal
# CCRF-CEM leukemia = system: CCRF-CEM leukemia
# MOLT-4 leukemia = system: MOLT-4 leukemia
Compound,growth (SK-MEL-2 melanoma),growth (EKVX NSCLC),growth (SN12C renal),growth (UO-31 renal),growth (TK-10 renal),growth (ACHN renal),growth (CAKI-1 renal),growth (A498 renal),growth (CCRF-CEM leukemia),growth (MOLT-4 leukemia)
O=C(O)c1cccc2c1-c1ccc(Cl)cc1C2,102%,110%,105%,89.7%,103%,107%,86.5%,96.8%,99.5%,89.9%
O=C(CCCCCn1c2ccccc2c2c3c(c4c5ccccc5[nH]c4c21)C(=O)N(O)C3=O)N1CCOCC1,72.5%,77.7%,57.1%,29.6%,70.7%,29.4%,-22.9% (active),26.9%,5.19% (active),-14.9% (active)
C=C(C)[C@@H]1CC[C@]2(C(=O)OC)CC[C@]3(C)[C@H](CC[C@@H]4[C@@](C)(CC/C(N)=N/O)[C@H](C(=C)C)CC[C@]43C)[C@@H]12,97.9%,97%,97.2%,93%,105%,101%,77.7%,95.1%,107%,92.4%
Oc1ccc(Nc2ccccc2)cc1,125%,81.6%,90.3%,68.4%,117%,46.9%,65.4%,87.4%,0.482% (active),88.6%
N#C/C(=C\c1ccc(-c2ccc(F)cc2)o1)c1nc(-c2ccco2)cs1,108%,40.2%,101%,69.8%,64.2%,98.1%,92%,107%,84.2%,91.6%
Cc1cc2nc3c4cc([N+](=O)[O-])cc([N+](=O)[O-])c4n(CCN(C)C)c3nc2cc1C,108%,82.7%,59.7%,40.4%,117%,35.5%,49.6%,97%,63.1%,31.3%
CC(=O)c1c(C)[nH]c(-c2nc3ccc(N4CCN(C)CC4)cc3[nH]2)c1-c1ccc(OCC2CCOCC2)cc1,53.3%,35.6%,39.9%,6.97% (active),-5.8% (active),19.2%,12.4%,30.8%,30.9%,47.5%
Nc1c(C(=O)Nc2c(Cl)cccc2Cl)sc2nc3c(cc12)C(=O)CCC3,27.3%,76%,47.6%,48.3%,59.5%,50.9%,41.5%,2.03% (active),54.8%,65.3%
O=C1NC(c2ccc(Cl)c(Cl)c2)=C/C1=C\c1ccccc1,107%,70.8%,71.8%,29.2%,100%,4.37% (active),49.3%,105%,45.8%,53.9%
Cn1cc(-c2nc(-c3c[nH]c4ncccc34)cs2)c2ccccc21,87%,22.7%,90%,62.4%,56.9%,88.9%,79.1%,81.5%,75.5%,77.8%
C=C(C)[C@@H]1CC[C@]2(C=NCCCNCCCCNCCCN)CC[C@]3(C)[C@H](CC[C@@H]4[C@@]5(C)CCCNC(C)(C)[C@@H]5CC[C@]43C)[C@@H]12,132%,102%,91.1%,92.1%,120%,105%,80.6%,95.6%,94.4%,93.4%
CC(=O)O[C@@H]1CCN2C(=O)N(C)c3ccccc3[C@@H]2C1,102%,114%,98.9%,94.5%,99.6%,98.6%,95.3%,114%,105%,99.6%
CC(=O)Oc1ccccc1C(=O)/C=C/c1cccc([N+](=O)[O-])c1,96.2%,75.6%,78.9%,-28.1% (active),134%,75.3%,67.6%,92.6%,5.04% (active),50.8%
NC(N)=N/N=C/c1ccc(-c2ccc(-c3ccc(Cl)cn3)s2)cc1,109%,98.9%,89.8%,78%,112%,92.2%,81.5%,88.8%,29.7%,73.7%
Oc1ccccc1/C=N\NC(=S)Nc1ccc(F)cc1,18.5%,29.8%,36.6%,7.46% (active),49.1%,13.8%,-4.58% (active),91.9%,14%,7.67% (active)
CCCCCCCCNc1cccc2c1C(=O)c1ccccc1C2=O,108%,109%,97.6%,92.2%,98.3%,111%,98.3%,81.1%,112%,90.5%
O=C1c2cc3c(cc2-c2c1c1ccc(Cl)cc1c(=O)n2C[C@H](O)[C@@H](O)[C@H](O)CO)OCO3,-67% (active),20.5%,-5.37% (active),-71.6% (active),-48.7% (active),-58.7% (active),-8.82% (active),-77% (active),8.41% (active),2.33% (active)
COc1cccc(-c2nn(-c3ccccc3)cc2-c2ccnc(NCCNS(=O)(=O)c3cccc(F)c3)c2)c1,16.2%,44.6%,33.8%,15.7%,36.7%,21.7%,35.9%,47.7%,12.3%,4.55% (active)
O=C(NC1=CC(=O)c2ccccc2C1=O)c1ccccc1,0.417% (active),9.48% (active),29.2%,-47.5% (active),53.3%,2.6% (active),29.6%,53.3%,8.93% (active),-16.9% (active)
Nc1ccccc1NC(=O)c1ccc(CN2CCC/C(=C\c3ccccn3)C2=O)cc1,27%,33.2%,48.2%,25.4%,14.2%,20.6%,17.7%,7.96% (active),16.7%,7.84% (active)
CN1CCN(CCOc2ccc(-c3cnc4c(-c5cccc(F)c5)cnn4c3)cc2)CC1,97.8%,76.3%,60.6%,39.2%,102%,70.2%,64.5%,45.2%,20.9%,16.6%
O=S(=O)(NCCNc1cc(-c2cn(-c3ccccc3)nc2-c2cccc(O)c2)ccn1)c1ccc(F)cc1,22.2%,56.1%,44.2%,20.1%,46.2%,27.3%,37.1%,36.2%,5.95% (active),4.37% (active)
COc1cnc2c(c1)C(=O)c1c-2n(CCCN2CCN(CCO)CC2)c(=O)c2cc([N+](=O)[O-])ccc12,108%,66%,54%,36.6%,97.2%,25.1%,37.8%,-5.96% (active),-5.14% (active),0.798% (active)
c1csc(-c2nc(-c3cc4ccccc4c(N4CCOCC4)n3)cs2)c1,47.4%,87.9%,92.4%,71.3%,123%,85.2%,84.5%,86.2%,107%,92.1%
CCCCCCCC(=O)SCC/C=C/[C@@H]1CC(=O)NCc2cccc(n2)CN(Cc2ccc(Cl)cc2)CC(=O)N[C@@H](C(C)C)C(=O)O1,1.04% (active),32.5%,21.6%,-5.27% (active),-6.26% (active),-15.5% (active),-7.97% (active),-54% (active),7.54% (active),3.43% (active)
c1ccc2c(-c3nc(-c4c[nH]c5ncccc45)cs3)c[nH]c2c1,102%,80.5%,76.7%,52.5%,120%,97.3%,98.7%,91.8%,75.4%,85.6%
